“And” between values parts separate entries of the source, which are not always exact repeats. Equal values may be shown once. Out of some 650,000 compounds screened, about 6,800 (1%) were called active. Cut-off read from the data, not from the text of the source: active = activation above about 4.9%; inactive = the rest. The entries come from a sample that favours actives as a whole.
The compounds below were run against G-protein coupled receptor 151 (Homo sapiens) (UniProt Q8TDV0) (assay: activates the human receptor GPR151, primary screen, cell-based, PathHunter beta-arrestin, luminescence (AID 1508602;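 note: 0% = median of compound wells and 100% = cells with positive control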)). Conditions: PathHunter beta-arrestin GPR151 cells, at 11.2 µM, active compounds read high.
Sequence of G-protein coupled receptor 151 (Homo sapiens) (Q8TDV0 whole entry, looked up): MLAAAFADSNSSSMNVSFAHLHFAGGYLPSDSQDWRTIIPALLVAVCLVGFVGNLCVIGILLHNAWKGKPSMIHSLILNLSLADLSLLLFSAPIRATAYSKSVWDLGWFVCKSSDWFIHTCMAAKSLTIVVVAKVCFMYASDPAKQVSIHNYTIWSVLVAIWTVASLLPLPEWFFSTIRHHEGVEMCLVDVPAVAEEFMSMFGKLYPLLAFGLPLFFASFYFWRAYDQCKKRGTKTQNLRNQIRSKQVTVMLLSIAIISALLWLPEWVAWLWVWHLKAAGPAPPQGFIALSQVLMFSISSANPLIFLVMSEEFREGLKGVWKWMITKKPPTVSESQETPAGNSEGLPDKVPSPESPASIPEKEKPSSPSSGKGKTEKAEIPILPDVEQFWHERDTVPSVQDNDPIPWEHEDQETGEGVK
`O=[N+]([O-])c1ccc(Nc2nc(Cl)nc(NCCN3CCOCC3)n2)cc1` was tested, and the activation was 3.01% (inactive).
For `NC(=O)c1ccc(Nc2nccn3c(-c4cccc(F)c4)cnc23)cc1`, the activation was -0.391% (inactive).
With `NC(=O)CN(c1ccccc1)S(=O)(=O)c1ccccc1[N+](=O)[O-]` the activation was 0.204% (inactive).
With `Cc1sc2ncnc(SC3CCCCN(C(=O)c4ccc(F)cc4)C3=O)c2c1C` (centres undefined) the activation was 2.61% (inactive).
In the case of `COc1ccc(C2(C)NC(=O)N(CC(=O)NCCc3ccccc3)C2=O)cc1` (centres undefined), the activation is reported as -0.0334% (inactive).
For `O=C(Nc1ccccc1)/C(=C\c1ccco1)NC(=O)c1cccc(Cl)c1`, the activation was 0.512% (inactive).
`CN1CCC[C@@H]1CCOC(C)(c1ccccc1)c1ccc(Cl)cc1` (some centres undefined) was tested, and the activation was -2.7% (inactive) and 3.67% (inactive).
`Cc1ccc([N+](=O)[O-])cc1S(=O)(=O)Nc1cccc(N(C)C)c1` was tested, and the activation was 0.193% (inactive).
For `CCN1CCN(C(=O)Cn2nc(Cc3cccnc3)c3ccccc3c2=O)CC1`, the activation was 1.14% (inactive).
`CC(C)C[C@@H]1NC(=O)[C@@H]2C[C@H](NCc3cn(C)nc3-c3ccccc3)CN2C1=O` was tested, and the activation was 2.5% (inactive).
For `COc1ccc(CNC(=O)CSc2nnnn2C2CCCCC2)cc1`, the activation was -1.28% (inactive).
In the case of `Cc1cccc(OCCNC(=S)NC(=O)c2cccnc2)c1`, the activation is reported as 7.55% (active).
With `Cc1ccc(N(CC(=O)N/N=C/c2ccc(C)c(C)c2C)S(C)(=O)=O)cc1` the activation was 0.882% (inactive).
With `COc1ccccc1N(CC(=O)Nc1ccc(F)c(Cl)c1)S(=O)(=O)c1ccccc1` the activation was 2.46% (inactive).
With `CCOC(=O)c1sc2nc(SCc3ccc(Cl)cc3)n(Cc3cccc(Cl)c3)c(=O)c2c1C` the activation was -0.446% (inactive).
In the case of `CC(C)n1c(=O)[nH]c2c(C(N)=O)nc(-c3ccc(-c4ccccc4)cc3)nc21`, the activation is reported as 5.61% (active).
For `Cn1c(SCC(=O)NC(Cc2ccccc2)C(=O)O)nnc1-c1ccncc1` (centres undefined), the activation was -0.851% (inactive).
For `NC(=O)C12CC3CC(CC(C3)C1)C2`, the activation was -0.0547% (inactive).
With `Cc1ccc2nc3[nH]c4ccccc4c3nc2c1` the activation was -4.57% (inactive).
For `C#CCN=Cc1c(O)n(CC)c(=S)n(CC)c1=O`, the activation was -0.872% (inactive).
For `COCCNCCOc1ccc(C(C)(C)C)cc1`, the activation was 8.42% (active).
With `COC(=O)[C@@H]1CC(O)CN1C(=O)C12CC3CC(CC(C3)C1)C2` (some centres undefined) the activation was 6.17% (active).
For `O=C(c1cccc(N2C(=O)c3ccccc3C2=O)c1)N1CCOCC1`, the activation was -0.354% (inactive).
For `O=C(Cc1ccc([N+](=O)[O-])cc1)NCCC1=CCCCC1`, the activation was 0.571% (inactive).
With `COC(=O)CCC(=O)Nc1ccc(S(=O)(=O)N2CCOCC2)cc1` the activation was -0.0636% (inactive).
`CCOC(=O)c1c(NC(=O)c2nn3c(C(F)(F)F)cc(-c4ccc(OC)cc4)nc3c2Cl)sc2c1CCCC2` was tested, and the activation was 0.0805% (inactive).
For `COc1cccc(-c2nnc(N)s2)c1`, the activation was -0.725% (inactive).
For `COc1cccc(/C=C2/C(=O)NC(=O)N(c3ccccc3F)C2=O)c1`, the activation was 4.98% (active).
In the case of `CC(C)(C)c1ccc(OCCNC(=S)NC(=O)c2cncc(Br)c2)cc1`, the activation is reported as 0.8% (inactive).
For `Cc1ccc(-c2nnc(N3CCOCC3)c3ccccc23)cc1S(=O)(=O)N1CCCCC1`, the activation was -0.605% (inactive).
`O=C(CCc1nnc(CCCCc2ccccc2)o1)N1CCC(N2CCSCC2)CC1` was tested, and the activation was 7% (active).
`c1ccc(-c2ccc(OCCCNCCN3CCOCC3)cc2)cc1` was tested, and the activation was 7.78% (active).
With `O=C1NCCN(Cc2ccc(-c3ccccc3)cc2)C1CC(=O)N1CCCCC1` (centres undefined) the activation was 12.2% (active).
With `O=C(Cc1coc2ccc3ccccc3c12)NC1CCN(Cc2ccccc2)CC1` the activation was 1.58% (inactive).
`COc1ccc(-c2nc(N)c3[nH]cnc3n2)cc1` was tested, and the activation was -0.0768% (inactive).
In the case of `Cc1cc(=O)[nH]c(SCC(=O)Nc2cccc3ccccc23)n1`, the activation is reported as 15.8% (active).
In the case of `CC1CCCC(NC(=O)CSc2cc(=O)n(C)c3ccc(Cl)cc23)C1C` (centres undefined), the activation is reported as 1.18% (inactive).
With `Cc1cccc(NC(=S)N(CCCN2CCCC(C)C2)Cc2cccs2)c1` (centres undefined) the activation was 2.67% (inactive).
For `COC(=O)c1ccc2c(=O)n(CCN3CCOCC3)c(SCc3cc(C(C)=O)ccc3OC)nc2c1`, the activation was -0.152% (inactive).
In the case of `CCCc1nnc(NC(=O)C(C)Oc2ccccc2)s1` (centres undefined), the activation is reported as 0.536% (inactive).
`O=C(CSc1ccc(F)cc1)Nc1cccc2ccccc12` was tested, and the activation was 7.44% (active).
For `COc1ccc(CC2(CCC(=O)NCCCn3ccnc3)CCC(=O)N2)c(F)c1` (centres undefined), the activation was -0.719% (inactive).
For `O=C(O)c1cc(N=Cc2cccnc2)ccc1O`, the activation was 0.982% (inactive).
With `Cc1ccc(C(=O)NCC(=O)OCC(=O)N(C(C)C)C(C)C)cc1C` the activation was -0.906% (inactive).
`COc1ccc(C2(C(=O)Nc3ccc(C(=O)NCc4ccccc4)cc3)CCOCC2)cc1` was tested, and the activation was 0.34% (inactive).
For `COc1ccc(NC(=O)c2ccc(C(=O)Nc3ccc(OC)cc3)cc2)cc1`, the activation was -0.694% (inactive).
With `COc1ccc(C2C(C#N)=C(N)Oc3c2c(C)nn3-c2ccccc2)cc1` (centres undefined) the activation was 8.46% (active).
In the case of `CCc1c(C(=O)N2CCN(c3cccc(Cl)c3)CC2)[nH]c(C)c1C(C)=O`, the activation is reported as 4.26% (inactive).
With `CCCCn1c(N)c(N(CC(C)C)C(=O)CCC(=O)O)c(=O)[nH]c1=O` the activation was -0.868% (inactive).
In the case of `COc1ccc(OC)c(S(=O)(=O)Oc2ccc(Cl)c3cccnc23)c1`, the activation is reported as 12.1% (active).
`CCC(=O)Nc1cccc(Nc2nc(Cl)nc(Nc3cccc(NC(=O)CC)c3)n2)c1` was tested, and the activation was 0.686% (inactive).
For `COc1cc(CO)cc(Cl)c1OCc1ccccc1`, the activation was 0.149% (inactive).
`CC(C)c1ccc(N2C(=O)C3C(C2=O)C2(c4ccccc4)C(=O)C3(c3ccccc3)C(c3ccccc3)=C2c2ccccc2)cc1` (centres undefined) was tested, and the activation was 2.7% (inactive).
`C=C(C)CSc1nc2sc3c(c2c(=O)n1-c1ccc(OC)cc1)CC(C)(C)OC3` was tested, and the activation was 5.02% (active).
With `O=C(/C=C/Nc1ccccc1NS(=O)(=O)c1ccc([N+](=O)[O-])cc1)c1ccco1` the activation was 6.93% (active).
With `C(=N\c1nnc2nc[nH]n12)/c1ccco1` the activation was -0.745% (inactive).
With `COc1ccc([N+](=O)[O-])cc1/C=C1\C(=O)NC(=O)N(c2ccc(Br)cc2)C1=O` the activation was 2.28% (inactive).
In the case of `Cc1cccc(OCCN2CCNCC2)c1C`, the activation is reported as 0.825% (inactive).
With `Cc1c2cnn(CC(=O)NCC(C)c3ccccc3)c(=O)c2c(C)n1Cc1ccccc1` (centres undefined) the activation was -0.872% (inactive).
With `CCCCCC(=O)OCCNC(=O)c1cc2ccccc2oc1=O` the activation was -0.976% (inactive).
For `COc1ccc(OC)c(CNC(=O)c2cc3c(C)nc4ccccc4c3o2)c1`, the activation was 0.296% (inactive).
For `CC(C)(C)c1ccc(S(=O)(=O)ON2C(=O)c3ccccc3C2=O)cc1`, the activation was 3.8% (inactive).
For `COc1cccc(-c2nnc(NC(=O)CSc3ccccc3)o2)c1`, the activation was 9.1% (active).
In the case of `CCCCN(C)Cc1cc(Br)ccc1OC`, the activation is reported as 0.319% (inactive).
For `COc1ccccc1C1CCCN1C(=O)C1CCN(c2nc(C)c3ccccc3n2)CC1` (centres undefined), the activation was 11.3% (active).
For `Cc1ccc(C(=O)Nc2ccc(N(C)C)cc2)cc1C`, the activation was -2.22% (inactive).
For `COc1cc(Br)cc(/C=N/NC(=O)c2cc(-c3ccccc3)n[nH]2)c1O`, the activation was 3.1% (inactive).
For `Cc1c(NC(=O)c2nn3c(C(F)(F)F)cc(-c4ccc(Cl)cc4)nc3c2Cl)c(=O)n(-c2ccccc2)n1C`, the activation was -1.62% (inactive).
`COc1c(Cl)ccc(Cl)c1C(=O)Nc1cc(C)cc(C)c1` was tested, and the activation was 0.289% (inactive).
For `COc1ccccc1C(=O)N/C(=C\c1ccc2c(c1)OCO2)C(N)=O`, the activation was 6.4% (active).
In the case of `Cc1nn2c(N3CCNCC3)c3c(nc2c1-c1ccccc1)CCC3`, the activation is reported as -1.05% (inactive).
`Nc1nc(SCc2cccc3ccccc23)c2[nH]cnc2n1` was tested, and the activation was -0.0695% (inactive).
For `CCOC(=O)c1[nH]c2ccc(OC)cc2c1NC(=S)N1CCN(c2ncccn2)CC1`, the activation was 2.39% (inactive).
`COc1ccc(C(=O)NCCc2ccc(F)cc2)cc1[N+](=O)[O-]` was tested, and the activation was 0.474% (inactive).
With `C=CCNC(=O)C(=O)NCC1OCCCN1S(=O)(=O)c1ccccc1` (centres undefined) the activation was 5.93% (active).
`CC(C)[C@H](O)C(=O)N1CCC(C(=O)Nc2ccc3[nH]ncc3c2)CC1` was tested, and the activation was -0.359% (inactive).
In the case of `COCC(=O)NC(C)c1nnc(SCc2ccccc2C)n1C` (centres undefined), the activation is reported as -0.733% (inactive).
For `COc1ccccc1NC(=O)c1sc2ncn(Cc3cccc(Br)c3)c(=O)c2c1C`, the activation was -1.06% (inactive).
`NC(=O)c1ccccc1NS(=O)(=O)c1cc(C(=O)O)c(Cl)cc1Cl` was tested, and the activation was 1.03% (inactive).
In the case of `NC(=O)c1nc(-c2ccccc2)nc2c1[nH]c(=O)n2-c1ccc(F)cc1`, the activation is reported as 0.0137% (inactive).
For `O=C(Cc1ccc(Cl)cc1)NCc1nnnn1C1CCCCC1`, the activation was -1.64% (inactive).
`CC1Cc2ccccc2N1S(=O)(=O)c1nnc(NC(=O)c2ccc(F)cc2)s1` (centres undefined) was tested, and the activation was -0.611% (inactive).
With `O=C(NCC1OCCCN1S(=O)(=O)c1ccccc1)C(=O)NC1CC1` (centres undefined) the activation was 0.198% (inactive).
`CCOc1ccc(NC(=O)COc2cc(C)c(Cl)c(C)c2)cc1` was tested, and the activation was -0.356% (inactive).
In the case of `c1ccc(N2CCN(c3ccccn3)CC2)nc1`, the activation is reported as -0.177% (inactive).
For `Cc1ccc(C(C)(C)C)c(OCCN2CCNCC2)c1`, the activation was 0.932% (inactive).
For `COc1cc(S(=O)(=O)NCCN2CCOCC2)ccc1Br`, the activation was -1.15% (inactive).
In the case of `COCCN(C)Cc1ccc(OCC(O)CN(C)Cc2ccccc2)cc1` (centres undefined), the activation is reported as 2.19% (inactive).
For `CCNc1nc(NCC)nc(C(=O)O)n1`, the activation was -0.247% (inactive).
